# Data: PMC7862700, “An all-to-all approach to the identification of sequence-specific readers for epigenetic DNA modifications on cytosine”
# Key:
# Test in all cases: DAPPL (digital affinity profiling via proximity ligation, sequencing); 10 mM Tris-HCl pH 7.5, 50 mM NaCl, 1 mM DTT, 4% glycerol, room temperature, 30 min; GST-TFs on glutathione beads, 16-mer random dsDNA library, 0.1% formaldehyde crosslink after washing; high values mean tight binding
# Details in all cases: protein: recombinant; tags: N-terminal GST; dsDNA, one strand shown
# ERF = target: T1, ERF (Homo sapiens, UniProt P50548 1-548)
# T1 sequence: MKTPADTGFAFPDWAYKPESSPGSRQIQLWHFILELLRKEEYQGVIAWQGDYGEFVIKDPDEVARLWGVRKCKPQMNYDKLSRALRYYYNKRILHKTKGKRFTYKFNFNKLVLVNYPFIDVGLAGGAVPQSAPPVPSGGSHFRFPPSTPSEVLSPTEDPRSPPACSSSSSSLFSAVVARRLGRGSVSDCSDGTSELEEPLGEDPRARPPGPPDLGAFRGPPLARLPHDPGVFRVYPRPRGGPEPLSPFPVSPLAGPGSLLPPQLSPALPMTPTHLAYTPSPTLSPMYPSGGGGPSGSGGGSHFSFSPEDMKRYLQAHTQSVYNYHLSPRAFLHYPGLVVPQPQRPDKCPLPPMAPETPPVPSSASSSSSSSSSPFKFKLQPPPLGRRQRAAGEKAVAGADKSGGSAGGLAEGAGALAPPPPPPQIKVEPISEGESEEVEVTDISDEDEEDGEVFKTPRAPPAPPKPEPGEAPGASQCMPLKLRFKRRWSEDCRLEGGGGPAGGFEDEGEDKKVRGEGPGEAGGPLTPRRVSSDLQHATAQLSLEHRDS
# Summary of the method: (§1)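 Binding signal is each hexamer's read frequency for a factor divided by its frequency in the tag-only sample. The factors were GST-fused human transcription factors from yeast, captured on glutathione beads, DNA-barcoded and pooled with that sample. Pools were incubated with 200 nmole of a random double-stranded 16-mer DNA library in Tris/NaCl/DTT/glycerol buffer at room temperature for 30 min, then washed, crosslinked with 0.1% formaldehyde, proximity-ligated with BsaI/T4 ligase (1 h, 37 °C), PCR-amplified and sequenced on an Illumina NextSeq500.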
# ETV3L = target: T2, ETV3L (Homo sapiens, UniProt Q6ZN32 1-361)
# T2 sequence: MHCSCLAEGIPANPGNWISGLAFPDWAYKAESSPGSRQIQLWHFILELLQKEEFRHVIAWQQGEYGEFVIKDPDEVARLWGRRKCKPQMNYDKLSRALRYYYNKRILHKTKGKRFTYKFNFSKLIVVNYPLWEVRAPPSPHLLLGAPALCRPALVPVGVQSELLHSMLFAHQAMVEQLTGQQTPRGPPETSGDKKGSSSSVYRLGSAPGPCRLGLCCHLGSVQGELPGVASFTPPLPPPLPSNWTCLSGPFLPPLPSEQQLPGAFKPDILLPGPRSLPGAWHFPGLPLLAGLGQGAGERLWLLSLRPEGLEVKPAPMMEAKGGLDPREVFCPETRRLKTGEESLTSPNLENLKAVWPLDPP
# Summary of the method: as §1
# ETS2 = target: T3, ETS2 (Homo sapiens, UniProt P15036 1-469)
# T3 sequence: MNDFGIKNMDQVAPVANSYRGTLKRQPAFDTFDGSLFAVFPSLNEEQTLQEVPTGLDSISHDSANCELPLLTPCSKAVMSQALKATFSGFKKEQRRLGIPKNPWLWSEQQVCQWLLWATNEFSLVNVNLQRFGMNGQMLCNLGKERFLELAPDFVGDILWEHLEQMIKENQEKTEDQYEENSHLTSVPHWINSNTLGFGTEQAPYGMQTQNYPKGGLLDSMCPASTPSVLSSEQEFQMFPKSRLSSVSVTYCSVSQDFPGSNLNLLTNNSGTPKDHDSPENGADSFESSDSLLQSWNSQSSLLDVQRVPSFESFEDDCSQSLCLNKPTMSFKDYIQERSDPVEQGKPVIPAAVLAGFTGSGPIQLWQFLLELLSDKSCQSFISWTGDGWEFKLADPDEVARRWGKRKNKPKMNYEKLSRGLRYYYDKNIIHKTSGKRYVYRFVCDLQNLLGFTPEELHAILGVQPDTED
# Summary of the method: as §1
# SPDEF = target: T4, SPDEF (Homo sapiens, UniProt O95238 1-335)
# T4 sequence: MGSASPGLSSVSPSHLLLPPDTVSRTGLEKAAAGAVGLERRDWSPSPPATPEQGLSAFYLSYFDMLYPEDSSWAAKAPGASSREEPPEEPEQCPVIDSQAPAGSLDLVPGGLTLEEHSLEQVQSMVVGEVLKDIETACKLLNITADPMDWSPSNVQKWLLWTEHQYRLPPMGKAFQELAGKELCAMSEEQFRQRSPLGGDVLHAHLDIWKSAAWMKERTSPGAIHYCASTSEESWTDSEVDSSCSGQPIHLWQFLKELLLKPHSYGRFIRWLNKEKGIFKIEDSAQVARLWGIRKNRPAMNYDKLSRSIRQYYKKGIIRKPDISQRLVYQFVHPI
# Summary of the method: as §1
# ETV7 = target: T5, ETV7 (Homo sapiens, UniProt Q9Y603 1-341)
# T5 sequence: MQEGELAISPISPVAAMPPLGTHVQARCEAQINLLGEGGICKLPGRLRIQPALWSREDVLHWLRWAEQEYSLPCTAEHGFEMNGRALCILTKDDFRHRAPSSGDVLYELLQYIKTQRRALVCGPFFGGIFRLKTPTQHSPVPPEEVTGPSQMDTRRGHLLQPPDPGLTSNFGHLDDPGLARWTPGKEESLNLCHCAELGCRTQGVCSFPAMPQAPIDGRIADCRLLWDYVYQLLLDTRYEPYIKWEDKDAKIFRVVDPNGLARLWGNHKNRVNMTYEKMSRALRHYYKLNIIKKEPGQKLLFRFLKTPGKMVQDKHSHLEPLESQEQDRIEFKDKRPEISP
# Summary of the method: as §1
# ELF5 = target: T6, ELF5 (Homo sapiens, UniProt Q9UKW6-2 1-255)
# T6 sequence: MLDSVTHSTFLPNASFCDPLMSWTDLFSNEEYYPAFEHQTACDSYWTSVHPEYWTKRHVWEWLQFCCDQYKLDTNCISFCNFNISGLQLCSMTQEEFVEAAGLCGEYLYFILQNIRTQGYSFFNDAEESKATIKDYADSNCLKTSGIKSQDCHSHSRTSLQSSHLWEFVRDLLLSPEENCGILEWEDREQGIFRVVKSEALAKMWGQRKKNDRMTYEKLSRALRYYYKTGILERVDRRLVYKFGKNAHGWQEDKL
# Summary of the method: as §1
# ETV3 = target: T7, ETV3 (Homo sapiens, UniProt P41162-2 1-143)
# T7 sequence: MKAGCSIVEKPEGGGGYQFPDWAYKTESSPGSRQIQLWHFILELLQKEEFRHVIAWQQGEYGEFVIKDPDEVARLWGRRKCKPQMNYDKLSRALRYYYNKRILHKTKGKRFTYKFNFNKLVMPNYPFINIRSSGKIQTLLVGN
# Summary of the method: as §1
# ETV6 = ETV6 (Homo sapiens, UniProt P41212 1-452)
# Summary of the method: as §1
# Chain of ETV6 (P41212 whole entry): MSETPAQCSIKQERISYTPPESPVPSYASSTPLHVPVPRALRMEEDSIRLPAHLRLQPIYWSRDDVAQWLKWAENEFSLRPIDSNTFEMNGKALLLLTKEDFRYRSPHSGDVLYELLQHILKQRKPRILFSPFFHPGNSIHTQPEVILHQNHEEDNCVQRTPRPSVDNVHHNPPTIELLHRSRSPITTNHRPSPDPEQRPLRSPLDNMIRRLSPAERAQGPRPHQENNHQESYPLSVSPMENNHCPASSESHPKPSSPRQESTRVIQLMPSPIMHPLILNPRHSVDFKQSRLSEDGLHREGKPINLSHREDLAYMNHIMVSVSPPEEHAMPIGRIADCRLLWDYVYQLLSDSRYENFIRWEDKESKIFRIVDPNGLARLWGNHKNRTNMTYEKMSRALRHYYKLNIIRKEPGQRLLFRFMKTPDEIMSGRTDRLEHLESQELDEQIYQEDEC
sequence,measurement,setting,value
TTTGGG,binding signal,ERF,"1.39 fold enrichment (6-mer frequency, TF over GST control)"
same,binding signal,ETV3L,"1.46 fold enrichment (6-mer frequency, TF over GST control)"
same,binding signal,ETS2,"1.3 fold enrichment (6-mer frequency, TF over GST control)"
same,binding signal,SPDEF,"1.25 fold enrichment (6-mer frequency, TF over GST control)"
same,binding signal,ETV7,"1.29 fold enrichment (6-mer frequency, TF over GST control)"
same,binding signal,ELF5,"1.26 fold enrichment (6-mer frequency, TF over GST control)"
same,binding signal,ETV3,"1.32 fold enrichment (6-mer frequency, TF over GST control)"
same,binding signal,ETV6,"1.3 fold enrichment (6-mer frequency, TF over GST control)"
ATGGTC,binding signal,ERF,"1.45 fold enrichment (6-mer frequency, TF over GST control)"
same,binding signal,ETV3L,"1.49 fold enrichment (6-mer frequency, TF over GST control)"
same,binding signal,ETS2,"1.49 fold enrichment (6-mer frequency, TF over GST control)"
same,binding signal,SPDEF,"1.35 fold enrichment (6-mer frequency, TF over GST control)"
same,binding signal,ETV7,"1.29 fold enrichment (6-mer frequency, TF over GST control)"
same,binding signal,ELF5,"1.46 fold enrichment (6-mer frequency, TF over GST control)"
same,binding signal,ETV3,"1.55 fold enrichment (6-mer frequency, TF over GST control)"
same,binding signal,ETV6,"1.52 fold enrichment (6-mer frequency, TF over GST control)"
TGGTTC,binding signal,ERF,"1.34 fold enrichment (6-mer frequency, TF over GST control)"
same,binding signal,ETV3L,"1.36 fold enrichment (6-mer frequency, TF over GST control)"
same,binding signal,ETS2,"1.32 fold enrichment (6-mer frequency, TF over GST control)"
same,binding signal,SPDEF,"1.35 fold enrichment (6-mer frequency, TF over GST control)"
same,binding signal,ETV7,"1.48 fold enrichment (6-mer frequency, TF over GST control)"
same,binding signal,ELF5,"1.41 fold enrichment (6-mer frequency, TF over GST control)"
same,binding signal,ETV3,"1.44 fold enrichment (6-mer frequency, TF over GST control)"
same,binding signal,ETV6,"1.32 fold enrichment (6-mer frequency, TF over GST control)"
GAAGTA,binding signal,ERF,"1.79 fold enrichment (6-mer frequency, TF over GST control)"
same,binding signal,ETV3L,"1.79 fold enrichment (6-mer frequency, TF over GST control)"
same,binding signal,ETS2,"2.08 fold enrichment (6-mer frequency, TF over GST control)"
same,binding signal,SPDEF,"2.1 fold enrichment (6-mer frequency, TF over GST control)"
same,binding signal,ETV7,"2.08 fold enrichment (6-mer frequency, TF over GST control)"
same,binding signal,ELF5,"2.34 fold enrichment (6-mer frequency, TF over GST control)"
same,binding signal,ETV3,"2.11 fold enrichment (6-mer frequency, TF over GST control)"
same,binding signal,ETV6,"2.52 fold enrichment (6-mer frequency, TF over GST control)"
TCATGC,binding signal,ERF,"1.13 fold enrichment (6-mer frequency, TF over GST control)"
same,binding signal,ETV3L,"1.12 fold enrichment (6-mer frequency, TF over GST control)"
same,binding signal,ETS2,"1.13 fold enrichment (6-mer frequency, TF over GST control)"
same,binding signal,SPDEF,"1.18 fold enrichment (6-mer frequency, TF over GST control)"
same,binding signal,ETV7,"1.17 fold enrichment (6-mer frequency, TF over GST control)"
same,binding signal,ELF5,"1.07 fold enrichment (6-mer frequency, TF over GST control)"
same,binding signal,ETV3,"1.18 fold enrichment (6-mer frequency, TF over GST control)"
same,binding signal,ETV6,"1.11 fold enrichment (6-mer frequency, TF over GST control)"
ACATCA,binding signal,ERF,"1.13 fold enrichment (6-mer frequency, TF over GST control)"
same,binding signal,ETV3L,"1.08 fold enrichment (6-mer frequency, TF over GST control)"
same,binding signal,ETS2,"1.11 fold enrichment (6-mer frequency, TF over GST control)"
same,binding signal,SPDEF,"1.07 fold enrichment (6-mer frequency, TF over GST control)"
same,binding signal,ETV7,"1.1 fold enrichment (6-mer frequency, TF over GST control)"
same,binding signal,ELF5,"1.07 fold enrichment (6-mer frequency, TF over GST control)"
same,binding signal,ETV3,"1.14 fold enrichment (6-mer frequency, TF over GST control)"
same,binding signal,ETV6,"1.16 fold enrichment (6-mer frequency, TF over GST control)"
